Results reported in PubChem BioAssay (NCATS).
Values joined by “and” are separate entries in the source; they are usually repeats but may differ in a detail not shown here. Equal values may be shown once. Inconclusive results are not listed. A call without a number means that no potency is given here. Active and inactive are the calls of the source. Unless noted, the call rests on the fitted dose curve; in most records, active means well fitted curve in the direction sought with a large enough effect in the repeat runs; inconclusive means weak or mixed curves; inactive means no such curve, though single readings can be large; an effect the other way counts as inactive or inconclusive.

Experiments:
[1] = target: Calcium and integrin-binding protein 1 (Homo sapiens) (UniProt Q99828); assay: Primary qHTS for Identification of Calcium Integrin Binding Protein 1 (CIB1) Competitor (AID 1508620; active means well fitted curve in the direction sought with a large enough effect; an effect the other way counts as inactive or inconclusive)
Sequence of Calcium and integrin-binding protein 1 (Homo sapiens) (Q99828 whole entry, looked up): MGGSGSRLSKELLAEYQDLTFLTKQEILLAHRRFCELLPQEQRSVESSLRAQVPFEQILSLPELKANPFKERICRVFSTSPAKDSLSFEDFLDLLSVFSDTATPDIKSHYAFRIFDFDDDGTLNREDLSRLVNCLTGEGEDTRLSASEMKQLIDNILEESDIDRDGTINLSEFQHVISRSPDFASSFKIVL
Method in brief: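 CIB1-GST (1 uM final) and compound incubated 15 min at room temperature before adding FITC-alphaIIb peptide tracer (100 nM final). Competition for binding read by fluorescence polarization (ex 480, em 540) after another 15 min at room temperature.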

[2] = target: Cytochrome P450 2D6 (Homo sapiens) (UniProt P10635); assay: Cytochrome P450 family 2 subfamily D member 6 (CYP2D6) small molecule antagonists: luciferase biochemical (cell-free) qHTS assay (AID 1645840); further: nearly all actives have a fitted effect of over 55% in size
Sequence of Cytochrome P450 2D6 (Homo sapiens) (P10635 whole entry, looked up): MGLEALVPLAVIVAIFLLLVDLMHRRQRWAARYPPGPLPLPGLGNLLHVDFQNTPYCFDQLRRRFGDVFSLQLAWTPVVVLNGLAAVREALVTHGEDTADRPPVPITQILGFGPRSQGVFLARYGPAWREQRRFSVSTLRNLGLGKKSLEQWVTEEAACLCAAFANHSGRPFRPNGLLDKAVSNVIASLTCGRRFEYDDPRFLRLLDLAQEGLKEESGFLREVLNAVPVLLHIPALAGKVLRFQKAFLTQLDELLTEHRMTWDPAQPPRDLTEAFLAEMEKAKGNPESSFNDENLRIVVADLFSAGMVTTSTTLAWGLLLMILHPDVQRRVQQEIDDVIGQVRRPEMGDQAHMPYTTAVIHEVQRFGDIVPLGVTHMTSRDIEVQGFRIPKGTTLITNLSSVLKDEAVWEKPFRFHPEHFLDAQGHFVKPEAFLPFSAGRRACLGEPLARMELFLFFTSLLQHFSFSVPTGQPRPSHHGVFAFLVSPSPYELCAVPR
Method in brief: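 P450-Glo CYP2D6 system: proluciferin substrate converted by enzyme to luciferin, read by luminescence proportional to activity. Enzyme-substrate mix with compound 10 min at room temperature, then NADPH regeneration 1 h before detection reagent.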
Potency means the concentration at half of the fitted maximal effect.

Structure (SMILES)	Potency [1]	Potency [2]
O=C(NC1CCC1)c1ccc(C#Cc2cccc(F)c2)nc1	inactive	inactive
Cc1nc(NC(=O)N2CCC[C@H]2C(N)=O)sc1-c1ccnc(C(C)(C)C(F)(F)F)c1	inactive	inactive
COCCCNC(=O)c1ccc(Cn2c(=O)c3ccccc3n(Cc3ccc(C(C)C)cc3)c2=O)cc1	inactive	inactive
COc1cc(N2CCC(N)CC2)ccc1Nc1ncc(Cl)c(-c2c[nH]c3ccccc23)n1	inactive	21.3 µM (active)
C[C@@H](NC(=O)c1ccc(C#Cc2cccc(F)c2)cn1)C(C)(C)O	inactive	inactive
Cn1ncc(Cl)c1-c1cc(C(=O)NC(CN)Cc2ccc(F)c(F)c2)oc1Cl (centres undefined)	inactive	12 µM (active) and 13.5 µM (active)
N#Cc1cc(CN2CCC(Nc3ncnc4sc(Cl)cc34)CC2)ccc1F	inactive	1.51 µM (active)
Cc1cccc(CC(=O)N2CCc3c2ccc(-c2cn(C)c4ncnc(N)c24)c3F)n1	inactive	inactive
O=S(=O)(c1ccc(Cl)cc1)N1CCN(c2ccnc3cc(Cl)ccc23)CC1	inactive	8.49 µM (active)
Cc1ccc(NC(=O)N2CCN(c3nc(N)nc4sc(-c5cccnc5)nc34)CC2)cc1	inactive	13.5 µM (active)
COc1ccc(S(=O)(=O)N2CCC[C@H]2C(=O)Nc2cc(C)cc(C)c2)cc1	inactive	inactive
CCOC(=O)c1cnn(-c2ccccc2)c1NC(=O)c1cc2nc(-c3ccco3)cc(C(F)(F)Cl)n2n1	inactive	inactive
CN(C)CCn1cc(-c2ccc(F)cc2)c(-n2cccc2)n1	inactive	15.1 µM (active)
COc1ccc(N2CCN(C(=O)c3cc4c(s3)-c3ccccc3S(=O)(=O)C4)CC2)cc1	inactive	inactive
CC(C)c1noc(C2CCN(c3ncnc(Nc4ccc(S(C)(=O)=O)cc4F)c3[N+](=O)[O-])CC2)n1	inactive	inactive
O=C(c1cc(Cc2n[nH]c(=O)c3ccccc23)ccc1F)N1CCCNCC1	inactive	inactive
CCOC(=O)N1CCC(CN(Cc2ccc(Cl)cc2)Cc2ccc([N+](=O)[O-])s2)C1 (centres undefined)	inactive	3.01 µM (active)
Fc1ccc(-c2nc(-c3c(F)cccc3F)[nH]c2-c2ccncc2)cc1	inactive	2.68 µM (active)
CCn1c(=O)n([C@H]2CCCN(c3nccc(-c4cc5ccccc5o4)n3)C2)c2ccccc21	inactive	inactive
CC1=C(C(=O)OC2CCCCC2)C(c2ccc([N+](=O)[O-])cc2)C2=C(CC(C)(C)CC2=O)N1 (centres undefined)	17.8 µM (active)	21.3 µM (active)
CCCCNc1ncc2c(-c3ccc(S(=O)(=O)N4CCOCC4)cc3)nn(C3CCC(O)CC3)c2n1 (centres undefined)	inactive	inactive
COc1ccc(NC(=O)c2ccc(C(=N)N(C)C)cc2)c(C(=O)Nc2ccc(Cl)cn2)c1	inactive	inactive
N#Cc1ccc2ncnc(NCCc3ccccc3)c2c1	inactive	15.1 µM (active)
Fc1ccc(CN2CCC(Nc3ccc(C(F)(F)F)nn3)CC2)cc1F	inactive	1.2 µM (active)
CCNC(=O)c1noc(-c2cc(Cl)c(O)cc2O)c1-c1ccc(OC)cc1	inactive	26.8 µM (active)
O=S1(=O)CCN(Cc2cc(NCC3CCOCC3)c3[nH]c(-c4ccccc4)cc3c2)CC1	inactive	12 µM (active)

Structure (SMILES)	Potency [1]	Potency [2]
CCNC(=O)N1CCCN(c2ccc(C(=O)NCCc3ccc(Cl)cc3Cl)cc2NC(=O)c2cccc(Cl)c2)CC1	inactive	4.77 µM (active)
O=C(NCCN1CCN(c2cccc3c2OCCO3)CC1)c1ccc(F)cc1	inactive	12 µM (active)
Cc1cc(C(=O)Cn2cc(C#N)ccc2=O)c(C)n1Cc1ccccc1	inactive	inactive
CC[C@@H](Nc1c(Nc2cccc(C(=O)N(C)C)c2O)c(=O)c1=O)c1cc(C(C)C)co1	inactive	16.9 µM (active)
COc1ccc(Cl)c(Nc2ncnc3cc(OCC4CCN(C)CC4)c(OC)cc23)c1	inactive	inactive
COc1ccc2c(c1O[C@H]1CCNC1)CCC2	inactive	16.9 µM (active)
COCCN(C(=O)c1cc(OC)c(OC)c(OC)c1)c1nc(-c2ccccc2)cs1	inactive	inactive
O=c1cc(OCc2ccc(F)cc2)ccn1-c1ccc(OCCN2CCCC2)cc1	inactive	16.9 µM (active)
O=C(OC1CN2CCC1CC2)N1CCc2ccccc2C1c1ccccc1 (centres undefined)	inactive	19 µM (active)
Cc1c(C(=O)Nc2ccc(N3CCC(N4CCOCC4)CC3)c(C#N)c2)cnn1-c1ccc(Cl)cc1	inactive	12 µM (active)
CC(C)c1cccc(C(C)C)c1NC(=O)Nc1ccc(Sc2ccc([N+](=O)[O-])cc2)cc1	inactive	inactive
Clc1cccc(COc2cncc(N3CCNCC3)n2)c1	inactive	8.49 µM (active)
C#CCOc1ccc2c(c1)c(-c1ccc(C(C)C)cc1)nc(=O)n2C(C)C	inactive	23.9 µM (active)
CC#CCn1c(N2CCCC(N)C2)nc2c1c(=O)n(Cc1nc(C)c3ccccc3n1)c(=O)n2C (centres undefined)	inactive	inactive
CN1CCN(c2ccc(OC(F)(F)F)c(Nc3ncc4c(n3)-c3c(c(C(N)=O)nn3CCO)CC4)c2)CC1	inactive	inactive
CN(C)C(=O)Nc1cc(-c2ccccc2)ccc1N(C)C	inactive	inactive
C[C@H](Nc1ncnc2nc[nH]c12)c1cc2cccc(Cl)c2c(=O)n1-c1ccccc1	inactive	inactive
O=C1Nc2nc(-c3c(O)cccc3OCC3CC3)cc([C@@H]3CCCNC3)c2CO1	inactive	19 µM (active)
COc1ccccc1N1CCN(c2ncnc3n[nH]c(Br)c23)CC1	inactive	inactive
Cc1cc(Nc2nc(-c3ccccc3)nc3ccccc23)n[nH]1	inactive	inactive
CN1CCN(S(=O)(=O)c2ccc(-c3cnc(N)c(C(=O)Nc4cccnc4)n3)cc2)CC1	inactive	inactive
CC(C)(C)Oc1ccc(OCC2Cc3ccccc3CN2C(=O)c2cccc3ccccc23)cc1 (centres undefined)	inactive	inactive
Cc1c(Cl)cccc1S(=O)(=O)Nc1nc(NCCc2ccccc2)nc2c1CN(Cc1ccccc1)CC2	inactive	4.77 µM (active)
Oc1ccc(-c2cnc3ccc(NCc4ccco4)nn23)cc1	inactive	1.69 µM (active)
Cc1ccc(C)c(NC(=O)[C@@H]2CCCN2S(=O)(=O)c2cccc3cccnc23)c1	inactive	16.9 µM (active)
c1ccc(-c2ccc(CNc3nc(-c4ccccn4)nnc3-c3ccccc3)cc2)cc1	inactive	2.68 µM (active)

Structure (SMILES)	Potency [1]	Potency [2]
Nc1nc(O)c(C2=C3C(=Nc4ccccc43)C(=O)NCC2)[nH]1	inactive	inactive
N#CC(CCCN1CCN(/N=C/c2cccnc2)CC1)(c1ccccc1)c1ccccc1	inactive	0.849 µM (active)
CCOc1nc(NC(=O)Cc2cc(OC)ccc2OC)cc(N)c1C#N	inactive	inactive
Cc1ccc(N2CCN(CCC3NC(=O)c4ccccc43)CC2)cc1C (centres undefined)	inactive	inactive
CC(F)(F)CN1CCOc2c(nn(-c3ccccc3Cl)c2-c2ccc(Cl)cc2)C1=O	inactive	13.5 µM (active)
CCOC(=O)C1(CCOc2ccccc2)CCN(Cc2ccc(O)c(Cl)c2)CC1	inactive	0.425 µM (active)
COc1ccc(-c2csc(NC(=O)[C@H]3CCCCN3S(=O)(=O)c3ccc(C)cc3)n2)cc1	inactive	inactive
Fc1ccc2c(CCNCc3cccc(OCC(F)(F)C(F)F)c3)c[nH]c2c1	inactive	0.0477 µM (active)
COc1cc(C(=O)NC(=S)Nc2cccc(NC(=O)c3ccccc3)c2)cc(OC)c1OC	inactive	inactive
CCC(C)CNCC(=O)N1CCc2sccc2C1COc1cccc(C)c1 (centres undefined)	inactive	0.0952 µM (active)
Cc1cc(CS(=O)(=O)c2ccccc2)cc(OCc2ccc(CN3CCCC3CO)cc2)c1 (centres undefined)	inactive	0.952 µM (active)
CCC[C@H](N[C@H]1CCc2cc(F)cc(F)c2C1)C(=O)Nc1cn(C(C)(C)CNCC(C)(C)C)cn1	inactive	inactive
Clc1ccc(Cn2c(Cc3ccccc3)nc3ccccc32)cc1	inactive	10.7 µM (active)
Cc1cc(F)ccc1-c1nc(NCCN=C(N)NC#N)nc2c1ccc(=O)n2-c1c(F)cccc1F	inactive	19 µM (active)
Cc1nc(-c2cn3c(n2)-c2ccc(-c4cnn(C(C)(C)C(N)=O)c4)cc2OCC3)n(C(C)C)n1	inactive	inactive
CC(C)(Cc1ccccc1)NCC(O)c1ccc(O)c(NS(C)(=O)=O)c1 (centres undefined)	inactive	3.79 µM (active)
C[C@@H](Nc1ncnc2[nH]c(-c3ccc(O)cc3)cc12)c1ccccc1	inactive	1.34 µM (active)
CCCc1ccc(OCC(=O)N(Cc2nc(-c3cccnc3)no2)C(C)C)cc1	inactive	19 µM (active)
CCN(c1cc(-c2ccc(CN3CCOCC3)cc2)cc(C(=O)NCc2c(C)cc(C)[nH]c2=O)c1C)C1CCOCC1	inactive	23.9 µM (active)
CC(C)NCCCn1c(Sc2cc3c(cc2I)OCO3)nc2c(N)ncnc21	inactive	0.536 µM (active)
N#CC(CCCN1CCC(O)(c2ccc(Cl)cc2)CC1)(c1ccccc1)c1ccccc1	inactive	0.536 µM (active)
Cc1ccnn1-c1ccc(C(=O)N2CCN(S(=O)(=O)c3ccc(Cl)c(C(F)(F)F)c3)CC2)cc1	inactive	inactive
CCN1CCN(Cc2ccc(C(=O)Nc3ccc(C)c(Oc4ccc5c(c4)CC(=O)N5)c3)cc2C(F)(F)F)CC1	inactive	16.9 µM (active)
O=C(NCC1(N2CCN(c3ccccc3)CC2)CCOCC1)c1cccnc1Sc1ccccc1	inactive	inactive
COc1ccccc1N1CCN(CC[C@@](C)(C(=O)C2CCCCC2)c2ccccc2)CC1	inactive	12 µM (active)
